This is a sample that favours compounds with a hit; in the whole collection about 4% have one here.
TWEAK Fn14 block = inhibitors of TWEAK-Fn14 interaction signaling | TWEAK-stimulated Fn14 reporter cells, luciferase luminescence, 8 h | inhibition, % at 10 µM | 360,000 compounds, 2% hits | AID 1159606; in the data active = inhibition above about 50%
TROY NFkB inh = TROY signaling inhibition. Q293 LMP1-TROYcd NF-kB luciferase reporter, 4 h. inhibition, % at 10 µM. 360,000 compounds, 0.98% hits. AID 1347056;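 active = compounds whose plate-normalised and pattern-corrected inhibition of the luciferase reporter signal at the single screening dose is 50% or more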
KKLEB tox = CF airway cell cytotoxicity counter-screen | KKLEB CF airway cells viability, ATPlite luminescence, overnight; hits give low values; cells stimulated with P. aeruginosa culture filtrate | activity change (cytotoxicity), % at 5 µM | 360,000 compounds, 0.36% hits;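 active = corrected activity change at or below -50% at 5 µM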
CF NFkB block = cystic fibrosis NF-kB activation inhibition; inhibition, % at 5 µM; KKLEB NF-kB-GFP reporter, PAF-induced, GFP fluorescence overnight; 360,000 compounds, 0.86% hits; AID 588850;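 active = at least 50% inhibition at 5 µM, scaled per plate between neutral and stimulator controls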;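 also: PAF is a Pseudomonas aeruginosa culture filtrate used as stimulus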
HIF-2a block = blocks HIF-2a reporter activity. 360,000 compounds, 0.72% hits. inhibition, % at 18.8 µM. 786-0 RCC cells HIF-2a reporter, luciferase luminescence, overnight. AID 624352;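 active = inhibition of the luminescence signal of 40% or more relative to plate controls, in a single-dose primary screen at 18.75 µM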
Peg3 prom inh = inhibitors of Peg3 promoter; HeLa PEG-Prom luciferase reporter, luminescence, overnight; inhibition, % at 20 µM; 360,000 compounds, 1.7% hits; AID 588405;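 active = inhibition of at least 50% at 20 µM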
Of the large screens only hits and unclear results are named; the others gave an inactive call.

Cc1ccc(S(=O)(=O)N2CCc3c2cc([N+](=O)[O-])cc3[N+](=O)[O-])cc1	none
CCN1CCN(c2nc3ccccc3n3cnnc23)CC1	none
COc1ccc([N+](=O)[O-])cc1NC(=O)Nc1cccc(Cl)c1	none
CCOc1ccc(S(=O)(=O)N2CCC(C(=O)N3CCN(c4ccccc4)CC3)CC2)cc1	none
Cc1ccc(NC(=O)CCc2c(C)nn(-c3ccc(N4CCCCC4)nn3)c2C)cc1	Peg3 prom inh 77.3
Cc1nc2c(C)c(C)c(C)c(C)c2nc1C	none
O=C(Nc1nc2ccc(F)cc2s1)C1CC(=O)N(c2ccc3c(c2)OCCO3)C1 (configuration not stated)	TWEAK Fn14 block 55
CCOC(=O)C1CCCN(c2ccc(NC(=O)c3snc4c(=O)[nH]c(C)nc34)cc2)C1 (configuration not stated)	TROY NFkB inh 51
CCc1c(C)nc2cc(-c3ccccc3)[nH]n2c1=O	none
O=S(=O)(c1ccccc1)N1CCN(c2nnc(-c3ccccc3)c3ccccc23)CC1	none
Cc1ccc(NC(=O)Cn2cnc3ccccc32)cc1C	none
Cc1ccc(OCc2nc(-c3ccccn3)no2)c(Br)c1	TWEAK Fn14 block 85
Cc1ccc(-c2cc(=O)c3ccccc3[nH]2)cc1	none
Cc1ccc(NCCCn2cnc(C(=O)Nc3ccc(C)c(C)c3)n2)cc1C	none
COc1ccc(S(=O)(=O)N/N=C\c2ccc([N+](=O)[O-])o2)c(OC)c1	none
CCCCC[C@@H](/C=C/C1C(=O)C=C[C@H]1C/C=C\CCCC(=O)OC)OC(C)=O (some centres not stated)	TWEAK Fn14 block 91, Peg3 prom inh 81
COc1ccccc1N(CC(=O)NCCSCc1cccc(C)c1)S(=O)(=O)c1ccccc1	Peg3 prom inh 60.8
CN(C)C(=S)c1ccc(N(C)C)cc1	none
Cc1sc2nc(C(C)C)nc(SCC(=O)N3c4ccccc4CC3C)c2c1C (configuration not stated)	none
NC(c1csc(NC(=O)Nc2ccc(OC(F)(F)F)cc2)n1)C1CCCCC1 (configuration not stated)	KKLEB tox -65, CF NFkB block 69, Peg3 prom inh 100
Cc1ccc(NC(=O)c2cnn(-c3ccccc3)c2C)c(C)c1	none
CCN(CC)S(=O)(=O)c1ccc(N2CCCC2)c(NC(=O)c2nn(C)c(=O)c3ccccc23)c1	none
O=C(CSc1nc2c(cnn2-c2ccc(F)cc2)c(=O)[nH]1)N1N=C(c2cccs2)CC1c1ccc(F)cc1 (configuration not stated)	TWEAK Fn14 block 56.6, TROY NFkB inh 50.3
CC(=O)c1ccc(N2CCN(Cc3cc(=O)n4c(-c5ccccc5)csc4n3)CC2)cc1	none
FC(F)(F)c1cccc(Cn2nnnc2-c2cc(Cl)cc(Cl)c2)c1	none
Cc1[nH]ncc1Nc1ccccc1C(C)C	none
CCc1ccc(C(=O)Nc2nc(C)cs2)s1	TWEAK Fn14 block 62.8, HIF-2a block 55.8
COc1ccc(S(=O)(=O)N(CCCN2CCCC2=O)Cc2cc3cc(C)c(C)cc3[nH]c2=O)cc1	TWEAK Fn14 block 94
Cc1c(C(c2cc3c(cc2Br)OCO3)c2c(C)n(C)n(-c3ccccc3)c2=O)c(=O)n(-c2ccccc2)n1C	TWEAK Fn14 block 64
CCCN1CCOC(CC(=O)Nc2ccc([N+](=O)[O-])cc2)C1=O (configuration not stated)	none
CCCCn1c(N)c(Sc2ccc(C)cc2)c(=O)[nH]c1=O	none
CCn1c(C)nc2cc(C(=O)NNC(=O)c3ccc(C)cc3)ccc21	TWEAK Fn14 block 72, TROY NFkB inh 78
CCc1noc(C)c1C(=O)OCC(=O)Nc1nc(-c2ccc(F)c(F)c2)cs1	TROY NFkB inh 54
CCOc1ccc(/C=C2\CCc3ccccc3C2=O)cc1	TWEAK Fn14 block 90, TROY NFkB inh 70
Cn1ccc(C(=O)Nc2ccc3c(c2)OCCO3)n1	none
COc1ccc(NC(=O)Cn2c(=O)sc3ccccc32)c(OC)c1	none
N=c1c(C(=O)NCC2CCCO2)cc2c(=O)n3ccccc3nc2n1C1CCCCC1 (configuration not stated)	none
C=C(C)c1cccc(C(C)(C)NC(=O)Nc2ccc(C(C)=O)cc2)c1	none
Cc1ccc(F)c(S(=O)(=O)NC(=O)C2(C)CCN2C(=O)Cc2cc(F)ccc2F)c1 (configuration not stated)	none
COCCn1c(C)cc(C(=O)COC(=O)c2ccc(Br)o2)c1C	TWEAK Fn14 block 55, TROY NFkB inh 55
CCCNC(=O)C1(C)CCCN(Cc2ccc(-c3ccccc3)o2)C1 (configuration not stated)	TWEAK Fn14 block 70.1
COc1cccc(-c2sc3ccc(OC)cc3c2-c2ccc(OCCN3CCCC3)cc2)c1	Peg3 prom inh 97
CCN(CC)c1ccc2cc(C(=O)Nc3ccccn3)c(=O)oc2c1	TWEAK Fn14 block 87, TROY NFkB inh 53
Cc1ccc(C)c(N2CCN(C(=O)c3ccc(CS(=O)(=O)c4ccccc4C)o3)CC2)c1	TWEAK Fn14 block 55
Cn1c(=O)oc2cc(S(=O)(=O)N3CCC(C(=O)N4CCN(c5ccc(F)cc5)CC4)CC3)ccc21	none
CCCSc1nnc(CNC(=O)C23CC4CC(CC(C4)C2)C3)n1Cc1ccccc1	none
Cc1cc2c(SCc3ccccc3Cl)nc(N)nc2nc1C	none
COC(C/C=C/C(=O)COCc1ccccc1)OC	none
CN(NS(=O)(=O)c1ccc(Br)cc1)c1nc(C(F)(F)F)nc2ccccc12	TROY NFkB inh 58.3
CN(C)c1ccc(CC2C(=O)Nc3ccccc32)cc1 (configuration not stated)	none
NC(=O)CCN1CCN(Cc2cn[nH]c2-c2cccc3ccccc23)CC1	none
C=CCNc1nc(N)c([N+](=O)[O-])c(Nc2ccccc2OC)n1	none
O=[N+]([O-])c1ccc(NS(=O)(=O)c2ccc(Cl)c(Cl)c2)cc1	TROY NFkB inh 55
Cc1cccc(-c2noc(-c3ccc4c(c3)OCO4)n2)c1	TWEAK Fn14 block 57
CC(C)c1ccc(NC(=O)CSc2nc(=O)[nH]c3c2CCCC3)cc1	none
Cc1ccc([C@H]2C[C@@H](n3cc(COC(=O)c4ccccc4)nn3)[C@H](O)CN2CC2CCCCC2)cc1	none
Cc1ccc(-c2cc(NC(=O)c3ccccc3)on2)cc1	none
O=C(C=Cc1cccc(Cl)c1)c1ccccc1	Peg3 prom inh 102
O=C(O)C1CCC(=O)N1Cc1ccc(F)cc1 (configuration not stated)	TWEAK Fn14 block 50.3
COc1ccc(-c2nc(NC(=O)c3cc(C(C)(C)C)nn3C)sc2C)cc1	TWEAK Fn14 block 68
Cc1ccc(S(=O)(=O)n2nc(OC(=O)c3ccccc3C)cc2N)cc1	TWEAK Fn14 block 57
COc1ccc(Cl)cc1S(=O)(=O)N1CCCC(C(=O)N2CCOCC2)C1 (configuration not stated)	none
CCNC(=O)c1cc2c(c(-c3cccc(-c4cc5ccccc5o4)c3)n1)[C@H](CCO)N(C(=O)NC(C)C)C2	TWEAK Fn14 block 53.3 (no result: KKLEB tox, CF NFkB block, Peg3 prom inh)
CN(C)S(=O)(=O)c1cccc(NC(=S)N/N=C/c2cccc(O)c2)c1	none
